Laboratory results published in PubChem BioAssay (NCATS).
Inconclusive results are not listed. Activity calls are given as the source filed them. Unless noted, calls come from the whole dose curve; as a rule, active = well fitted curve in the direction sought with a large enough effect; inconclusive = small, poorly fitted or top-dose-only effect, or another doubt; inactive = no such curve, though single readings can be large; an effect the other way counts as inactive or inconclusive.

Legend:
[1] = molecular target: Ubiquitin carboxyl-terminal hydrolase 1 (Homo sapiens) (UniProt O94782); assay: Inhibitors of USP1/UAF1: Pilot qHTS (AID 504865);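 note: rhodamine fluorescence freed from ubiquitin-rhodamine substrate followed over time; top concentration of the series differs between compounds; nearly all actives have a fitted effect of over 35% in size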
Method in brief: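 USP1/UAF1 complex (1nM) preincubated with compound 15 min at room temperature, then Ub-Rho substrate (150nM final) added. Fluorescence read kinetically at 480/540 nm, 6 reads every 60 seconds. Buffer: 50mM HEPES pH 7.8, 0.5mM EDTA, 0.1 mg/ml BSA, 1mM TCEP, 0.01% Tween-20.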

[2] = molecular target: Luciferin 4-monooxygenase (Photinus pyralis) (UniProt P08659); assay: Biochemical firefly luciferase enzyme assay for NPC (AID 624030);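 note: purified P. pyralis luciferase at 10 nM with luciferin and ATP substrate; nearly all actives have a fitted effect of over 70% in size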
Method in brief: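 Purified P. pyralis luciferase at 10 nM in 50 mM Tris Acetate (final), luminescence read within 5 minutes of enzyme addition to compounds. Activity normalised to PTC124 versus DMSO; concentration-response curves classed by r2, magnitude and activity.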

[3] = S16 Schwann cell PMP22 intronic element firefly luciferase assay (AID 624032); note: nearly all actives have a fitted effect of over 30% in size
Method in brief: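 Rat S16 Schwann cells stably carrying firefly luciferase driven by a PMP22 intronic element, in 10% FBS, treated 24 h at 37 C. ONE-Glo luminescence normalized to PTC124 control and DMSO (0%); curves classed by r2, magnitude and activity.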

[4] = S16 Schwann cell PMP22 intronic element beta-lactamase assay (AID 624044; calls by dose curve; note: nearly all actives have a fitted effect of over 15% in size)
Method in brief: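 Beta-lactamase reporter under a PMP22 intronic regulatory element in stable S16 rat Schwann cells; 24 h compound exposure. 460 nm blue signal normalized between DMSO (0%) and potassium clavulanate, with 535 nm FRET tracking viability; curves classed by r2 and response.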

[5] = system: 3D7; assay: qHTS profiling for inhibitors of Plasmodium falciparum proliferation (AID 504749); note: nearly all actives have a fitted effect of over 60% in size; conditions: P. falciparum in erythrocytes, SYBR Green DNA, 72 h; series mostly up to 28.7 µM
Method in brief: (§1)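 SYBR Green fluorescence (ex 485 nm, em 535 nm) reports parasite DNA after 72 h compound exposure of infected red cells at 0.3% parasitemia, 2.5% hematocrit; signal normalized to 0.29 uM artemisinin and vehicle wells.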

[6] = system: 7G8; assay: as above; conditions: P. falciparum in erythrocytes, SYBR Green DNA, 72 h; series mostly up to 28.7 µM
Method in brief: as §1

[7] = system: CP215; assay: as above; conditions: P. falciparum in erythrocytes, SYBR Green DNA, 72 h; series mostly up to 28.7 µM
Method in brief: as §1

[8] = system: CP260; assay: as above; conditions: P. falciparum in erythrocytes, SYBR Green DNA, 72 h; series mostly up to 28.7 µM
Method in brief: as §1

[9] = system: CP286; assay: as above; conditions: P. falciparum in erythrocytes, SYBR Green DNA, 72 h; series mostly up to 28.7 µM
Method in brief: as §1

[10] = system: CP291; assay: as above; conditions: P. falciparum in erythrocytes, SYBR Green DNA, 72 h; series mostly up to 28.7 µM
Method in brief: as §1

[11] = system: CP297; assay: as above; conditions: P. falciparum in erythrocytes, SYBR Green DNA, 72 h; series mostly up to 28.7 µM
Method in brief: as §1

[12] = system: CP315; assay: as above; conditions: P. falciparum in erythrocytes, SYBR Green DNA, 72 h; series mostly up to 28.7 µM
Method in brief: as §1

[13] = system: CP335; assay: as above; conditions: P. falciparum in erythrocytes, SYBR Green DNA, 72 h; series mostly up to 28.7 µM
Method in brief: as §1

[14] = system: DIV14; assay: as above; conditions: P. falciparum in erythrocytes, SYBR Green DNA, 72 h; series mostly up to 28.7 µM
Method in brief: as §1

[15] = system: Dd2; assay: as above; conditions: P. falciparum in erythrocytes, SYBR Green DNA, 72 h; series mostly up to 28.7 µM
Method in brief: as §1

[16] = system: ICS; assay: as above; conditions: P. falciparum in erythrocytes, SYBR Green DNA, 72 h; series mostly up to 28.7 µM
Method in brief: as §1

[17] = system: JCK; assay: as above; conditions: P. falciparum in erythrocytes, SYBR Green DNA, 72 h; series mostly up to 28.7 µM
Method in brief: as §1

[18] = system: TAB165; assay: as above; conditions: P. falciparum in erythrocytes, SYBR Green DNA, 72 h; series mostly up to 28.7 µM
Method in brief: as §1

[19] = S16 Schwann cell viability assay (CellTiter-Glo assay) (AID 624031);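 note: native untransfected S16 rat Schwann cells; cellular ATP luminescence as a viability measure; nearly all actives have a fitted effect of over 70% in size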
Method in brief: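 Following overnight culture in 10% FBS DMEM, parental S16 rat Schwann cells are dosed for 24 h at 37 °C. Viability is read as CellTiter-Glo luminescence and expressed as % activity relative to DMSO (0%) and no-cell wells.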

[20] = system: GB4; assay: qHTS profiling for inhibitors of Plasmodium falciparum proliferation (AID 504749); note: nearly all actives have a fitted effect of over 60% in size; conditions: P. falciparum in erythrocytes, SYBR Green DNA, 72 h; series mostly up to 28.7 µM
Method in brief: as §1

Measured: Potency

Chain of Ubiquitin carboxyl-terminal hydrolase 1 (Homo sapiens) (O94782 whole entry, looked up): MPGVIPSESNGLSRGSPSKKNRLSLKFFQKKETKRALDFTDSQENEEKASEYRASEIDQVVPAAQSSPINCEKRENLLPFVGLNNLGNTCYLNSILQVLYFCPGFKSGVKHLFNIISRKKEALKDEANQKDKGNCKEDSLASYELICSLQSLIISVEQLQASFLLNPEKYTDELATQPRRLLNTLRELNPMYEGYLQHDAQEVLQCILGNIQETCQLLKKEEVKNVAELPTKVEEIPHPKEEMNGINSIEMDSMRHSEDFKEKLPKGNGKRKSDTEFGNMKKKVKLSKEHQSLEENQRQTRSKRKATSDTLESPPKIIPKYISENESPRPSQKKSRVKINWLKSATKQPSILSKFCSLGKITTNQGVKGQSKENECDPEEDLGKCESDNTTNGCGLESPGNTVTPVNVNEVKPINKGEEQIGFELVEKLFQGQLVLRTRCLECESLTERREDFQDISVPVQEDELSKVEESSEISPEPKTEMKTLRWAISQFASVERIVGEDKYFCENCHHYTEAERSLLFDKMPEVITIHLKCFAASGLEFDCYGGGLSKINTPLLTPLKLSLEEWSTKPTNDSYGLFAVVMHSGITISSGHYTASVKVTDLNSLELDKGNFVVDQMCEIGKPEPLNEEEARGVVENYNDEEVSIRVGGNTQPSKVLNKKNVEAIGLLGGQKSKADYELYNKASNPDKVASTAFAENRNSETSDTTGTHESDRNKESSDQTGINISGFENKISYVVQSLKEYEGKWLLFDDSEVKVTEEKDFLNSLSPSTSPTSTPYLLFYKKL
Chain of Luciferin 4-monooxygenase (Photinus pyralis) (P08659 whole entry, looked up): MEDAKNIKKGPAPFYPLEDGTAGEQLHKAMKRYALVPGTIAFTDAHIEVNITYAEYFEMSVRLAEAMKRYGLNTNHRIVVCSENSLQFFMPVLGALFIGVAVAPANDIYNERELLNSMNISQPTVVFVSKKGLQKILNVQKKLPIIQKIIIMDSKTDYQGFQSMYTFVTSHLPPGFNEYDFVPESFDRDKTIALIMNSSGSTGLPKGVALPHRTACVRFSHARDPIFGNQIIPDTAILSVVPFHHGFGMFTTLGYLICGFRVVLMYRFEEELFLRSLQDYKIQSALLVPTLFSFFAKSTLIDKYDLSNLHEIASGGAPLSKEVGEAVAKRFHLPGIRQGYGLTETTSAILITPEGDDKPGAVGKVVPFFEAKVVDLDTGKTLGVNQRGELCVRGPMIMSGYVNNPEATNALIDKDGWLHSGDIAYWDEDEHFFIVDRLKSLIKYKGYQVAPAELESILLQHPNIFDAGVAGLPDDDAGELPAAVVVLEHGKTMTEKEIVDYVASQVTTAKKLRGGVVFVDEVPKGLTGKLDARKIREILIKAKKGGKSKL

COc1cccc2c1C(=O)c1c(O)c3c(c(O)c1C2=O)C[C@](O)(C(=O)CO)C[C@@H]3O[C@H]1C[C@H](N)[C@@H](O)[C@H](C)O1
inactive: [1] | [2] | [3] | [4] | [5] | [6] | [7] | [8] | [9] | [10] | [11] | [12] | [13] | [14] | [15] | [16] | [17] | [18]

CC1(C)[C@@H]2CC[C@]1(C)[C@@H](OC(=O)CSC#N)C2
inactive: [1] | [2] | [19] | [3] | [4] | [5] | [7] | [8] | [9] | [10] | [11] | [12] | [13] | [14] | [15] | [20] | [17] | [18]
